Results from the supplement of paper PMC13380429.

Test system: Vero E6 infected with SARS-CoV-2
Assay: inhibition of SARS-CoV-2 cytopathic effect; higher = more antiviral protection, active = above 15
Details: 48 h

Measured: inhibition of SARS-CoV-2 cytopathic effect

O=C(c1ccc(F)cc1)N1CCC[C@H](c2nc(-c3ccc(F)cc3)no2)C1
inactive: 1 nM -1.67% | 8.33 nM -0.59% | 100 nM -0.85% | 833.33 nM 0.74% | 10000 nM 2.44%

N#Cc1ncccn1 [2-cyanopyrimidine]
inactive: 1 nM 4.29% | 8.33 nM 5.63% | 100 nM 4.71% | 833.33 nM 6.33% | 10000 nM 4.34%

Cc1cc2c(s1)Nc1ccccc1N=C2N1CCN(C)CC1 [olanzapine]
inactive: 1 nM -1.67% | 8.33 nM -2.18% | 100 nM -0.41% | 833.33 nM 8.51% | 10000 nM 1.41%

COc1cc(COc2cc(N)c(Cl)cc2C(=O)CCC2CCN(CCNS(C)(=O)=O)CC2)cc(OC)c1
active: 10000 nM 28.3%
inactive: 1 nM 0.91% | 8.33 nM 2.62% | 100 nM -0.09% | 833.33 nM 2.63%

O=c1cc(-c2ccc(O)c(O)c2)oc2cc(O)cc(O)c12 [luteolin]
inactive: 1 nM 1.96% | 8.33 nM 0.53% | 100 nM -1.61% | 833.33 nM -0.15% | 10000 nM 7.72%

Cc1cccc(Nc2nc(-c3ccncc3)cs2)c1
inactive: 1 nM 0.53% | 8.33 nM -0.51% | 100 nM -0.62% | 833.33 nM 8.36%
active: 10000 nM 48.4%

CCCCCCOC(=O)NC(=N)c1ccc(NCc2nc3cc(C(=O)N(CCC(=O)OCC)c4ccccn4)ccc3n2C)cc1 [dabigatran-etexilate]
inactive: 1 nM 1% | 8.33 nM 2.6% | 100 nM 1.5% | 833.33 nM 1.44% | 10000 nM -2.8%

Cc1cc(SCc2sc(-c3ccc(C(F)(F)F)cc3)nc2C)ccc1OCC(=O)O
inactive: 1 nM -0.18% | 8.33 nM 1.2% | 100 nM 0.1% | 833.33 nM 1.79% | 10000 nM -2.99%

COC(F)(F)C(Cl)Cl [methoxyflurane]
inactive: 1 nM 0.46% | 8.33 nM 5.27% | 100 nM 4.68% | 833.33 nM 0.29% | 10000 nM -1.64%

COC(=O)[C@@H]1[C@H]2C[C@H]3c4[nH]c5ccccc5c4CCN3C[C@@H]2CC[C@@H]1O [yohimbine]
inactive: 1 nM 0.18% | 8.33 nM 2.4% | 100 nM 1.41% | 833.33 nM -1.6% | 10000 nM -0.14%

N#Cc1ccccc1OCC(O)CNCCNC(=O)Nc1ccccc1 (stereo not given)
inactive: 1 nM 0.6% | 8.33 nM 0.87% | 100 nM -0.54% | 833.33 nM 0.35% | 10000 nM -2.72%

O=C1CCC[C@@H]2[C@H]3C[C@@H](CN12)[C@@H]1CCCCN1C3 [lupanine]
inactive: 1 nM 2.64% | 8.33 nM 9.38% | 100 nM 5.68% | 833.33 nM 1.8% | 10000 nM -0.17%

Clc1cccc(Cl)c1NC1=NCCN1 [clonidine]
inactive: 1 nM -0.43% | 8.33 nM -2.8% | 100 nM -3.01% | 833.33 nM 0.52% | 10000 nM -5.58%

COc1ccc(Cc2cnc(N)nc2N)cc1OC [diaveridine]
inactive: 1 nM -0.02% | 8.33 nM 0.43% | 100 nM -0.86% | 833.33 nM 2.81% | 10000 nM 0.75%

OC[C@H]1O[C@@H](n2cnc3c(N[C@H]4CCC[C@@H]4O)ncnc32)[C@H](O)[C@@H]1O
inactive: 1 nM 4.79% | 8.33 nM 4.09% | 100 nM 3.63% | 833.33 nM -0.63% | 10000 nM 0.91%

COc1nccc(-c2c(-c3ccc(F)cc3)ncn2[C@H]2CC[C@H](O)CC2)n1
inactive: 1 nM 5.42% | 8.33 nM 6.4% | 100 nM 3.88% | 833.33 nM 2.66% | 10000 nM 7.7%

C/C=C(/C(=C/C)c1ccc(O)cc1)c1ccc(O)cc1 [dienestrol]
inactive: 1 nM 2% | 8.33 nM -0.9% | 100 nM -0.85% | 833.33 nM 0.84% | 10000 nM 1.6%

O=S(=O)(NCC1CC1)c1ccc(Nc2nccc(N3CCCc4cc(O)ccc43)n2)cc1 [pyrintegrin]
active: 10000 nM 36%
inactive: 1 nM 2.46% | 8.33 nM 5.45% | 100 nM 4.41% | 833.33 nM 14.1%

NC(=O)N/N=C/c1ccc([N+](=O)[O-])o1 [nitrofurazone]
inactive: 1 nM 0.32% | 8.33 nM 0.46% | 100 nM -1.2% | 833.33 nM -0.04% | 10000 nM 0.07%

COc1ccc(C2(CNC(=O)c3ccc(NC(=O)c4ccco4)cc3)CCOCC2)cc1
inactive: 1 nM 1.26% | 8.33 nM 1.21% | 100 nM -2.16% | 833.33 nM -1.65% | 10000 nM -2.44%

CC(C)n1c(=O)n(C(=O)N[C@H]2C[C@H]3CC[C@@H](C2)N3C)c2ccccc21
inactive: 1 nM 3% | 8.33 nM 1.63% | 100 nM -0.05% | 833.33 nM -0.36% | 10000 nM -2.53%

CN1C(=O)/C(=C2/C(=O)Nc3ccccc32)c2ccccc21 [meisoindigo]
inactive: 1 nM -1.49% | 8.33 nM -3.61% | 100 nM -2.28% | 833.33 nM 1.46%
active: 10000 nM 18.2%

Clc1cccc2c1CN(C1=NCCN1)C2
inactive: 1 nM 1.97% | 8.33 nM 3.31% | 100 nM 3.22% | 833.33 nM 2.65% | 10000 nM -2.32%

O=C1C(=Cc2cccnc2)C(=O)c2ccccc21
inactive: 1 nM 1.43% | 8.33 nM 1% | 100 nM 3.58% | 833.33 nM 5.97% | 10000 nM 5.97%

O=C(c1ccc(OCCN2CCCCC2)cc1)c1c(-c2ccc(O)cc2)sc2cc(O)ccc12 [raloxifene]
active: 10000 nM 24.4%
inactive: 1 nM 3.31% | 8.33 nM 1.2% | 100 nM 2.79% | 833.33 nM 4.77%

CC1=C(/C=C/C(C)=C/C=C/C(C)=C/CO)C(C)(C)CCC1 [retinol]
inactive: 1 nM -0.49% | 8.33 nM 0.39% | 100 nM 0.03% | 833.33 nM 2.09% | 10000 nM 2.75%

O=C1NCN(c2ccccc2)C12CCN(CC1COc3ccccc3O1)CC2 (stereo not given) [spiroxatrine]
inactive: 1 nM -0.76% | 8.33 nM 0.74% | 100 nM 1.03% | 833.33 nM 0.28% | 10000 nM 0.38%

COC(=O)c1cnn(-c2ccc(F)cc2F)c1/C=N/NC(=S)NC(C)(C)C
inactive: 1 nM -1.1% | 8.33 nM 0.05% | 100 nM 2.03% | 833.33 nM 3.03% | 10000 nM 6.39%

NC(Cc1ccc(I)cc1)C(=O)O (stereo in doubt) [4-iodo-L-phenylalanine]
inactive: 1 nM 0.62% | 8.33 nM -0.66% | 100 nM 0.54% | 833.33 nM 0.32% | 10000 nM -0.26%

C[C@]1(Cn2ccnn2)[C@H](C(=O)O)N2C(=O)C[C@H]2S1(=O)=O [tazobactam]
inactive: 1 nM 0.92% | 8.33 nM -1.48% | 100 nM 2.92% | 833.33 nM 0.65% | 10000 nM 2.47%

N=C(N)NCCC[C@H](NC(=O)c1sccc1NS(=O)(=O)c1cccc2nsnc12)C(=O)O
inactive: 1 nM -1.17% | 8.33 nM 0.96% | 100 nM 1.72% | 833.33 nM 0.4% | 10000 nM 1.98%

COc1cc(C2Oc3cc([C@H]4Oc5cc(O)cc(O)c5C(=O)[C@@H]4O)ccc3OC2CO)ccc1O (stereo not given in full) [silibinin]
inactive: 1 nM -0.88% | 8.33 nM -0.77% | 100 nM 0.27% | 833.33 nM -1.29% | 10000 nM 1.72%

CCCCCCOc1ccccc1C(N)=O [exalamide]
inactive: 1 nM -5.16% | 8.33 nM -3.3% | 100 nM -2.73% | 833.33 nM -0.34% | 10000 nM -3.76%

O=C1c2c(O)cc(O)cc2O[C@H](c2cc(O)c(O)c(O)c2)[C@H]1O [dihydromyricetin]
inactive: 1 nM 2.39% | 8.33 nM 3.54% | 100 nM 1.66% | 833.33 nM 1.69% | 10000 nM -1.52%

O=C(O)COc1ccc(/C=C2\SC(=O)NC2=O)cc1
inactive: 1 nM 0.12% | 8.33 nM 0.67% | 100 nM 5.3% | 833.33 nM 4.16% | 10000 nM -0.64%

CC(C)(N)c1nc(-c2ccc(OC(F)(F)F)cc2)c[nH]1
inactive: 1 nM 0.82% | 8.33 nM 0.2% | 100 nM 2.45% | 833.33 nM 1.1% | 10000 nM -2.65%

CO/N=C1/C[C@@H](C(=O)NC[C@@H](O)c2ccccc2)N(C(=O)c2ccc(-c3ccccc3C)cc2)C1 [OT-R-antagonist-1]
inactive: 1 nM -0.95% | 8.33 nM 1.59% | 100 nM -0.48% | 833.33 nM 1.09% | 10000 nM -1.5%

C[C@@H]1CC[C@@]2(OC1)O[C@H]1C[C@H]3[C@@H]4CC=C5C[C@@H](O)CC[C@]5(C)[C@H]4CC[C@]3(C)[C@H]1[C@@H]2C [diosgenin]
inactive: 1 nM -0.61% | 8.33 nM -0.09% | 100 nM 0.12% | 833.33 nM -2.38% | 10000 nM -1.29%

CCn1c(=O)/c(=C2\Sc3ccccc3N2C)s/c1=C\c1cccc[n+]1CC
inactive: 1 nM -0.41% | 8.33 nM 2.22% | 100 nM -0.82% | 833.33 nM -0.9% | 10000 nM -6.25%

Oc1ccc(/C=C/c2cc(O)cc(O)c2)cc1 [resveratrol]
inactive: 1 nM 1.06% | 8.33 nM 0.64% | 100 nM -2.17% | 833.33 nM -0.25% | 10000 nM 3.82%

CCCCN1CCC(CCC(=O)c2cc(Cl)c(N)cc2OC)CC1
inactive: 1 nM -0.14% | 8.33 nM -0.19% | 100 nM -0.31% | 833.33 nM -1.87% | 10000 nM -3.77%
